Experimental data reported in PubChem BioAssay AID1974 (The Scripps Research Institute Molecular Screening Center, 2009).
Values joined by “and” are separate entries in the source; they are usually repeats but may differ in a detail not shown here. Identical values can stand only once. Out of some 300,000 compounds screened, about 3,200 (1.1%) were called active. For the sample, actives were picked, then their nearest neighbours and some compounds at random. Unmarked numbers belong to inactive results.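 How the source made its calls: active means inhibition above the campaign mean inhibition plus 3 SD (cut at about 35% in these data); inactive means the rest.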

target: Glutathione S-transferase omega-1 (Homo sapiens) (UniProt P78417); experiment: human GSTO1 enzyme inhibition – biochemical, fluorescence polarization, counter-screen for RBBP9 inhibitor project, primary screen (AID 1974); details: recombinant GSTO1, activity-based probe fluorescence polarization; at 5.96 µM; active compounds read high;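 further: 0% = GSTO1-1 with DMSO and 100% = wells lacking GSTO1-1 enzyme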
Sequence (P78417 whole entry, looked up): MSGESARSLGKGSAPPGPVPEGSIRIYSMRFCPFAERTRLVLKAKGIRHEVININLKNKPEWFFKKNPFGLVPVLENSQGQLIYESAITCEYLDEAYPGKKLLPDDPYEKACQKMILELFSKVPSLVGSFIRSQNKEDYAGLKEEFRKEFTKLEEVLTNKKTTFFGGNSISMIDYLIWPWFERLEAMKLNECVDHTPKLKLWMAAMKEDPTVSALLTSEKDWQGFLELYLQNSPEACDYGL

Row | SMILES | inhibition
1 | CC1(C)Cc2ccccc2-c2nc(CN3CCOCC3)[nH]c(=O)c21 | -0.05%
2 | CCCCn1c(N)c(N(CC(C)C)C(=O)c2cnc(C)cn2)c(=O)[nH]c1=O | -0.67%
3 | NC(=O)NC(=O)C(OC(=O)CCNS(=O)(=O)c1ccccc1)c1ccccc1 (stereo not drawn) | -0.72%
4 | COc1ccc(CNC(=O)[C@@H]2CC=C[C@@H]3CCN(C4CC4)C(=O)[C@@H]32)cc1 | -0.21%
5 | CN(C)C1=NC[C@H](Cc2ccccc2)N1CCc1ccc(F)cc1 | 0.73%
6 | CC(=O)Nc1ccc(C(=O)Nc2cccc(S(=O)(=O)NC3=NCCC3)c2)cc1 | 0.43%
7 | O=C(c1cc2cc(Br)cc(Br)c2oc1=O)N1CCOCC1 | 5.88%
8 | CCOC(=O)c1c(NC(=O)c2ccc(S(=O)(=O)N(C)CC3CCCO3)cc2)sc2c1CC(C)(C)NC2(C)C (stereo not drawn) | 55.4% (active)
9 | CCN(CCCNC(=O)CCn1c(=O)[nH]c2ccsc2c1=O)c1ccccc1 | 0.71%
10 | C#CCOCCOCCOCCNc1nc(N2CCN(C(=O)CCCCCCCCCCNC(=O)[C@H](CCCCN)n3cc(C)nn3)CC2)nc(N2CCN(C(=O)CCCCCCCCCCNC(=O)[C@H](CO)n3cc(CCCSC)nn3)CC2)n1 | 4.17%
11 | COc1ccc(S(=O)(=O)N2CCOCC2)cc1NC(=O)COc1ccccc1 | 13.6%
12 | CO[C@@H]1[C@@H](OC(N)=O)[C@@H](O)C(Oc2ccc3c(O)c(NC(=O)c4ccc(O)c(CC=C(C)C)c4)c(=O)oc3c2C)OC1(C)C (stereo partly drawn) | 2.82%
13 | CNC(C)C#Cc1ccc2sc3cc(OC)c(OC)cc3c(=O)c2c1 (stereo not drawn) | 0.59%
14 | Oc1ccc(CNc2ccccc2O)cc1 | 41.7% (active)
15 | CCN(CC(=O)Nc1c(F)cccc1F)C(=O)c1ccc(S(=O)(=O)N2CCCCC2)cc1 | 3.32%
16 | COc1ccccc1C1C(C#N)=C(N)Oc2c1c(-c1ccccc1)nn2-c1ccccc1 (stereo not drawn) | 59.1% (active)
17 | CC1=C/C(=N\OS(=O)(=O)c2ccccc2)C=CC1=O | 49.7% (active)
18 | Cc1ccc(C(=O)N/N=C/c2sc(=O)n(Cc3cccc(C(=O)O)c3)c2Cl)cc1 | 40.4% (active)
19 | CCN1CC=C2C(C#N)=C(N)C(C#N)(C#N)[C@H](c3ccoc3)[C@H]2C1 | 38% (active)
20 | N#CC1=C(N)C(C#N)(C#N)[C@H](c2ccsc2)[C@H]2COCC=C12 | 10.3%
21 | COc1ccc(OCCCC(=O)OC(C)C(=O)Nc2ccccc2[N+](=O)[O-])cc1 (stereo not drawn) | -0.91%
22 | O=C(CN1C(=O)NC2(CCCC2)C1=O)OCCOc1ccc(F)cc1 | 8.87%

Row | SMILES | inhibition
23 | O=C(CN1C(=O)C2C3CCC(C3)C2C1=O)Oc1ccc2ccccc2c1 (stereo not drawn) | 12.6%
24 | O=C(Nc1ccc(S(=O)(=O)Nc2nccs2)cc1)c1cc(-c2ccncc2)nc2ccccc12 | 44.3% (active)
25 | Cc1ccccc1Cn1c(=O)[nH]c2ccccc21 | 8.19%
26 | O=C(NCc1ccccc1Cl)C(=O)NCC1CCCN1S(=O)(=O)c1cccs1 (stereo not drawn) | 4.65%
27 | CC(C)Oc1ccc(C(CC(=O)N2CCOCC2)C(C)C)cc1 (stereo not drawn) | 10.3%
28 | COc1ccccc1CC(=O)NCCc1c[nH]c2ccccc12 | 5.81%
29 | COC(=O)c1cc(CNC(=O)CC(C)c2ccccc2)ccc1OC (stereo not drawn) | 3.39%
30 | CCn1c(SC(C)C(=O)Nc2ccc(N3CCOCC3)cc2)nnc1-c1ccco1 (stereo not drawn) | -7.32%
31 | O=S(=O)(O)Oc1c[nH]c2ccccc12 | 62.3% (active)
32 | Cc1c(C)c2ccc(OCC(=O)N3CCC(C(=O)O)CC3)c(C)c2oc1=O | -1.66%
33 | COc1ccc(S(=O)(=O)NCCCc2ccccc2)cc1 | 6.84%
34 | CCC1(c2ccccc2)NC(=O)N(CC(=O)Nc2ccccc2C(=O)NC2CCCC2)C1=O (stereo not drawn) | 8.02%
35 | CCCC(=O)Nc1ncnc2c1ncn2[C@@H]1O[C@@H]2OP(=O)(O)OC[C@H]2[C@H]1OC(=O)CCC | -0.48%
36 | COc1ccc2c(c1)OC(O)(C(F)(F)C(F)F)CC2=O (stereo not drawn) | 42% (active)
37 | CCOC(=O)C(C)N(c1ccccc1Cl)S(C)(=O)=O (stereo not drawn) | 2.86%
38 | Cc1cccc(C(C)C)c1NC(=O)COC(=O)C1CC(=O)N(Cc2ccccc2)C1 (stereo not drawn) | 7.97%
39 | CC(=O)CC[C@@H](C)O[C@@H]1OC(C)[C@H](O)CC1O (stereo partly drawn) | -1.35%
40 | CN(CC(=O)NNC(=O)CNC(=O)c1ccccc1Cl)S(=O)(=O)c1ccc(Cl)cc1 | 5.54%
41 | CCOc1ccc(/C=C/C(=O)OCC(=O)c2ccccc2OC)cc1OC | -2.58%
42 | Cc1ccc(S(=O)(=O)N2[C@@H](c3cccc(Cl)c3)C(C(=O)O)=CC[C@H]2c2ccc(Cl)c(Cl)c2)cc1 | -207%
43 | Clc1ccccc1CSc1nnc(-c2ccco2)c(-c2ccco2)n1 | 53% (active)
44 | COc1ccc(-c2csc3ncnc(N4CCN(S(=O)(=O)c5cccc(F)c5)CC4)c23)cc1 | -26.4%

Row | SMILES | inhibition
45 | O=C(CCCn1c(SCC(=O)c2ccccc2)nc2ccccc2c1=O)NCC1CCCO1 (stereo not drawn) | -0.93%
46 | CN(C(=O)COC(=O)c1cc(-c2ccco2)nc2ccccc12)C1CCS(=O)(=O)C1 (stereo not drawn) | 66.1% (active)
47 | CCC(C)CCN1CCN=C1N(C)C (stereo not drawn) | 0.8%
48 | CN(C(=O)COC(=O)c1nc(Cl)ccc1Cl)C1CCS(=O)(=O)C1 (stereo not drawn) | 3.97%
49 | O=C(CNC(=O)C1COc2ccccc2O1)N/N=C/c1cc(Br)c(O)c(Br)c1 (stereo not drawn) | -6.29%
50 | CCCOc1ccc(/C=N/NC(=O)C2CC2)c(OCCC)c1 | 5.8%
51 | Cc1onc(-c2c(F)cccc2Cl)c1C(=O)N(C)CC(=O)Nc1cccc(F)c1 | 6.99%
52 | CC(OC(=O)CNC(=O)c1cccc(F)c1)C(=O)NC1CCCCC1C (stereo not drawn) | 3.44%
53 | Cc1ccnc(NC(=O)CNC(=O)c2ccccc2)c1 | -2.68%
54 | CCN(C(=O)CSc1ncnc2c1cnn2-c1ccccc1)C1CCS(=O)(=O)C1 (stereo not drawn) | -42.3%
55 | CCC(C)NC(=O)C1c2ccccc2Oc2ccccc21 (stereo not drawn) | 2.29%
56 | C=CCOc1c(Br)cc(/C=N\n2nnnc2N)cc1OC | 0.64%
57 | CCn1c(SCC(=O)N/N=C/c2ccncc2)nc2ccccc21 | -0.27%
58 | CC1(OC(=O)CCc2ccccc2)C(=O)C=C2C=C(c3ccc(C#N)cc3)N(CCc3ccccn3)C=C2C1=O (stereo not drawn) | 27.9%
59 | CCOC(=O)c1ccccc1NC(=O)c1c(N)n(C)c(=O)[nH]c1=O | -3.83%
60 | [O-][n+]1ccc(OCc2ccccc2)cc1 | 10.9%
61 | COc1ccc(-n2ncc3c(SCC(=O)NNC(C)=O)ncnc32)cc1 | -13%
62 | O=C(NCCSc1ncc(-c2ccccc2)[nH]1)c1ccco1 | 5.65%
63 | Cc1ccc(S(=O)(=O)N2[C@@H](c3ccccc3F)C(C(=O)O)=CC[C@H]2c2ccc(Cl)cc2)cc1 | -60.4%
64 | O=c1c(/C=N/O)coc2ccc(Cl)cc12 | 38.5% (active)
65 | O=[N+]([O-])c1ccc(S(=O)(=O)Nc2cccc(-c3ccc(N4CCCC4)nn3)c2)cc1 | -8.25%
66 | Cc1ccc2nc(NC(=O)CSc3nc(=O)n(CCCN(C)C)c4c3CCC4)sc2c1 | -12.3%

Row | SMILES | inhibition
67 | O=C(Nc1nc(-c2ccco2)c(-c2ccco2)s1)c1ccco1 | 28.3%
68 | O=C(O)c1[nH]c2ccccc2c1C(c1cccc(O)c1)c1c(C(=O)O)[nH]c2ccccc12 | 50.4% (active)
69 | OCC[C@H]1C[C@@H](O)[C@H](O)[C@@]2(OCCc3ccccc32)O1 | 7.38%
70 | O=[N+]([O-])c1ccc(N/N=C2/CCCCC2c2ccccn2)c([N+](=O)[O-])c1 (stereo not drawn) | 27.8%
71 | COc1ccccc1CCCNC(=O)C1CCC(=O)N(CCN2CCOCC2)C1 (stereo not drawn) | 63.1% (active)
72 | O=S(=O)(Nc1ccc(OC(F)(F)F)cc1)c1cccc2nonc12 | 10.2%
73 | O=C(O)Cc1csc(-c2cccc(Oc3ccccc3)c2)n1 | 2.72% and 8.12%
74 | Cc1noc(C)c1C(=O)N1CCOCC1 | -8.26%
75 | COc1ccccc1C(=O)NCCC(=O)NN1C(=O)NC2(CCCCC2)C1=O | 0.1%
76 | CCOc1cc(/C=N/NC(=O)c2cccc(S(=O)(=O)N3CCOCC3)c2)ccc1OCC(=O)N(C)C | 5.36%
77 | C#CCOCCOCCOCCNc1nc(N2CCN(C(=O)Cn3cc(CCCCN)nn3)CC2)nc(N2CCN(C(=O)[C@H](CCCCN)n3cc(CCC(=O)O)nn3)CC2)n1 | 6.12%
78 | CCCCCCSc1ccc([C@@H]2[C@@H]3C(=O)N(CC)C(=O)[C@@H]3[C@]3(C(=O)OC)CCCCN23)cc1OC | -5.28%
79 | Cc1ccsc1C(=O)N/N=C/c1ccc([N+](=O)[O-])cc1 | 0.47%
80 | CC/C(=N/Nc1ccccc1)c1cnnc(SC)n1 | 46.9% (active)
81 | CCC1(CC)C(=O)C2=C3C1[C@H](C(=O)OC)C=C(C(=O)OC)C[C@H]3[C@H]1C(=O)N(Cc3ccccc3)C(=O)[C@H]1[C@H]2C (stereo partly drawn) | 1.43%
82 | CCc1nnc(NC(=O)CSc2nc(SC)ns2)s1 | 47.1% (active)
83 | CS(=O)(=O)n1nc(-c2ccco2)nc1N | -5.37%
84 | COc1ccc2oc(=O)c(C(=O)NCc3ccccn3)cc2c1 | 3.7%
85 | Cc1ccc(-c2nn(-c3ccc(F)cc3)cc2C(=O)NCC(c2cccs2)N2CCOCC2)cc1 (stereo not drawn) | -3.34%
86 | Cc1cc(N2CCN(S(=O)(=O)c3ccc(C)c(C)c3)CC2)c2ccccc2n1 | -2.63%
87 | NC(=O)CSc1nnc(NC(=O)c2ccc3ccccc3c2)s1 | -7.13%
88 | COC1=C(N2CCOCC2)C(=O)c2ccccc2C1=O | 57.8% (active)
